# Results from the supplement of paper PMC12645437, “Orthogonal IMiD-Degron Pairs Induce Selective Protein Degradation in Cells” (ACS Chemical Biology, 2025).
# In all, about 8,300 sequences were measured (“log2 fold change of degron read counts, EGFP-low vs EGFP+ sorted cells (limma voom), compound-induced degradation”: median about -1.1, highest 2% from about 3.2 on). Shown is part of a subset that was picked to be rich in the highest values.
# T1: CRBN, Q96SW2
# T1 chain: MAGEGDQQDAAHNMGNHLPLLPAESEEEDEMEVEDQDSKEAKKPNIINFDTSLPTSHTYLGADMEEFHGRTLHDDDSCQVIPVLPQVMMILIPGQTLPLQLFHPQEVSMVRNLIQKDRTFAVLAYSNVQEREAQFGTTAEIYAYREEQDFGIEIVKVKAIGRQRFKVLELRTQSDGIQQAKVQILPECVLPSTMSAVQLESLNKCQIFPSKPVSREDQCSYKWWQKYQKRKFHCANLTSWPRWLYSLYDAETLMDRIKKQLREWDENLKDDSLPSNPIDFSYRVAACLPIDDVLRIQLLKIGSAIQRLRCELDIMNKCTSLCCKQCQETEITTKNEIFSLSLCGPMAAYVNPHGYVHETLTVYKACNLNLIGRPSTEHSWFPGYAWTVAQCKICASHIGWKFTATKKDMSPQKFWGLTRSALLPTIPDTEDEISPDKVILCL
# Biological target: T1, CRBN, Q96SW2
# Test: log2 fold change of degron read counts, EGFP-low vs EGFP+ sorted cells (limma voom), compound-induced degradation; higher = more compound-induced degradation of the degron-EGFP fusion; degrons are variants of IKZF1/3 zinc finger 2; compound dose not given here
# Details: Jurkat, 18 h
# [1] = compound: compound 19 (5-tert-butyl-thalidomide)
# [2] = compound: compound 22 (5-morpholino-thalidomide)
# [3] = compound: compound 33 (diphenyl IMiD analogue)
# 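Note: pooled lentiviral library of zinc finger degron-EGFP fusions in mCherry-positive Jurkat cells, FACS-sorted after compound exposure, with degron abundance counted by next-generation sequencing.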
sequence,measurement,setting,value
"FLCEVCGAEFTQKGNLLRHIKL [46F_47L_49E_50V_52G_53A_54E_55F_67L_, Q9UKT9]",log2 fold change of degron read counts,[1],0.493
same,log2 fold change of degron read counts,[2],-1.2
same,log2 fold change of degron read counts,[3],0.235
same,log2 fold change of degron read counts,compound: thalidomide,1.01
"FYCPICGRSFTQKGNLLRHIKL [46F_47Y_49P_50I_52G_53R_54S_55F_67L_, Q9UKT9]",log2 fold change of degron read counts,[1],-1.81
same,log2 fold change of degron read counts,[2],-2.36
same,log2 fold change of degron read counts,[3],-1.67
same,log2 fold change of degron read counts,compound: thalidomide,-2.4
"FHCNQCGHYFTQKGNLLRHIKL [46F_47H_49N_50Q_52G_53H_54Y_55F_67L_, Q9UKT9]",log2 fold change of degron read counts,[1],-2.17
same,log2 fold change of degron read counts,[2],-2.71
same,log2 fold change of degron read counts,[3],-2.16
same,log2 fold change of degron read counts,compound: thalidomide,-1.62
"FYCPICGRMFTQKGNLLRHIKL [46F_47Y_49P_50I_52G_53R_54M_55F_67L_, Q9UKT9]",log2 fold change of degron read counts,[1],-0.787
same,log2 fold change of degron read counts,[2],-1.23
same,log2 fold change of degron read counts,[3],-0.675
same,log2 fold change of degron read counts,compound: thalidomide,-1.57
"FNCEVCGARFTQKGNLLRHIKL [46F_47N_49E_50V_52G_53A_54R_55F_67L_, Q9UKT9]",log2 fold change of degron read counts,[1],2.12
same,log2 fold change of degron read counts,[2],0.955
same,log2 fold change of degron read counts,[3],-0.805
same,log2 fold change of degron read counts,compound: thalidomide,0.249
"FQCEVCGARFTQKGNLLRHIKL [46F_47Q_49E_50V_52G_53A_54R_55F_67L_, Q9UKT9]",log2 fold change of degron read counts,[1],-0.109
same,log2 fold change of degron read counts,[2],1.95
same,log2 fold change of degron read counts,[3],1.42
same,log2 fold change of degron read counts,compound: thalidomide,3.71
"FKCEVCGARFTQKGNLLRHIKL [46F_47K_49E_50V_52G_53A_54R_55F_67L_, Q9UKT9]",log2 fold change of degron read counts,[1],-1.76
same,log2 fold change of degron read counts,[2],-3.02
same,log2 fold change of degron read counts,[3],-3.44
same,log2 fold change of degron read counts,compound: thalidomide,-1.87
"FACEVCGALFTQKGNLLRHIKL [46F_47A_49E_50V_52G_53A_54L_55F_67L_, Q9UKT9]",log2 fold change of degron read counts,[1],1.98
same,log2 fold change of degron read counts,[2],-0.613
same,log2 fold change of degron read counts,[3],-0.457
same,log2 fold change of degron read counts,compound: thalidomide,-1.05
"FLCEVCGARFTQKGNLLRHIKL [46F_47L_49E_50V_52G_53A_54R_55F_67L_, Q9UKT9]",log2 fold change of degron read counts,[1],-0.109
same,log2 fold change of degron read counts,[2],-1.35
same,log2 fold change of degron read counts,[3],-0.123
same,log2 fold change of degron read counts,compound: thalidomide,2.09
"FACEVCGADFTQKGNLLRHIKL [46F_47A_49E_50V_52G_53A_54D_55F_67L_, Q9UKT9]",log2 fold change of degron read counts,[1],1.11
same,log2 fold change of degron read counts,[2],-1.42
same,log2 fold change of degron read counts,[3],-1.53
same,log2 fold change of degron read counts,compound: thalidomide,-1.97
"FVCEVCGARFTQKGNLLRHIKL [46F_47V_49E_50V_52G_53A_54R_55F_67L_, Q9UKT9]",log2 fold change of degron read counts,[1],1.35
same,log2 fold change of degron read counts,[2],2.78
same,log2 fold change of degron read counts,[3],0.984
same,log2 fold change of degron read counts,compound: thalidomide,3.25
"FGCEVCGADFTQKGNLLRHIKL [46F_47G_49E_50V_52G_53A_54D_55F_67L_, Q9UKT9]",log2 fold change of degron read counts,[1],-1.71
same,log2 fold change of degron read counts,[2],-2.17
same,log2 fold change of degron read counts,[3],-0.906
same,log2 fold change of degron read counts,compound: thalidomide,-1.3
"FMCEVCGARFTQKGNLLRHIKL [46F_47M_49E_50V_52G_53A_54R_55F_67L_, Q9UKT9]",log2 fold change of degron read counts,[1],0.167
same,log2 fold change of degron read counts,[2],-0.178
same,log2 fold change of degron read counts,[3],1.48
same,log2 fold change of degron read counts,compound: thalidomide,1.48
"FGCEVCGALFTQKGNLLRHIKL [46F_47G_49E_50V_52G_53A_54L_55F_67L_, Q9UKT9]",log2 fold change of degron read counts,[1],2.18
same,log2 fold change of degron read counts,[2],0.893
same,log2 fold change of degron read counts,[3],1.4
same,log2 fold change of degron read counts,compound: thalidomide,-0.493
"FACEVCGARFTQKGNLLRHIKL [46F_47A_49E_50V_52G_53A_54R_55F_67L_, Q9UKT9]",log2 fold change of degron read counts,[1],3.91
same,log2 fold change of degron read counts,[2],3.03
same,log2 fold change of degron read counts,[3],-0.415
same,log2 fold change of degron read counts,compound: thalidomide,1.17
"FGCEVCGARFTQKGNLLRHIKL [46F_47G_49E_50V_52G_53A_54R_55F_67L_, Q9UKT9]",log2 fold change of degron read counts,[1],3.86
same,log2 fold change of degron read counts,[2],2.74
same,log2 fold change of degron read counts,[3],-0.6
same,log2 fold change of degron read counts,compound: thalidomide,1.27
